Shown are actives, neighbours in structure and some others; about 11% of the full set was active somewhere.
BAZ2B inh – inhibitors of human BAZ2B bromodomain | AlphaScreen BAZ2B-H3K14Ac peptide displacement | Potency, µM (top dose mostly 114 µM), actives largely listed as inhibitors | AID 504333 | Q9UIF8 | 360,000 tested, 4.4% active; note: nearly all actives have a fitted effect of over 60% in size
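BAZ2B 50 nM plus b-H3(5-23)K14Ac 50 nM, PBS pH 7.4/0.01% Tween-20, 30 min RT; compound added (max 110 uM), 30 min RT; streptavidin donor/Ni-chelate acceptor beads 10 ug/mL final, 20 min dark; AlphaScreen read.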
JMJD2A Tudor – inhibitors of human JMJD2A Tudor domain; O75164; AlphaScreen JMJD2A-Tudor / H3K4me3 peptide binding; Potency, µM (titrated, usually from 114 µM), most hits filed as inhibitors; 390,000 tested, 4.4% active; AID 504339; note: nearly all actives have a fitted effect of over 50% in size
Target sequence (O75164 whole entry, looked up, the tested form may be a part): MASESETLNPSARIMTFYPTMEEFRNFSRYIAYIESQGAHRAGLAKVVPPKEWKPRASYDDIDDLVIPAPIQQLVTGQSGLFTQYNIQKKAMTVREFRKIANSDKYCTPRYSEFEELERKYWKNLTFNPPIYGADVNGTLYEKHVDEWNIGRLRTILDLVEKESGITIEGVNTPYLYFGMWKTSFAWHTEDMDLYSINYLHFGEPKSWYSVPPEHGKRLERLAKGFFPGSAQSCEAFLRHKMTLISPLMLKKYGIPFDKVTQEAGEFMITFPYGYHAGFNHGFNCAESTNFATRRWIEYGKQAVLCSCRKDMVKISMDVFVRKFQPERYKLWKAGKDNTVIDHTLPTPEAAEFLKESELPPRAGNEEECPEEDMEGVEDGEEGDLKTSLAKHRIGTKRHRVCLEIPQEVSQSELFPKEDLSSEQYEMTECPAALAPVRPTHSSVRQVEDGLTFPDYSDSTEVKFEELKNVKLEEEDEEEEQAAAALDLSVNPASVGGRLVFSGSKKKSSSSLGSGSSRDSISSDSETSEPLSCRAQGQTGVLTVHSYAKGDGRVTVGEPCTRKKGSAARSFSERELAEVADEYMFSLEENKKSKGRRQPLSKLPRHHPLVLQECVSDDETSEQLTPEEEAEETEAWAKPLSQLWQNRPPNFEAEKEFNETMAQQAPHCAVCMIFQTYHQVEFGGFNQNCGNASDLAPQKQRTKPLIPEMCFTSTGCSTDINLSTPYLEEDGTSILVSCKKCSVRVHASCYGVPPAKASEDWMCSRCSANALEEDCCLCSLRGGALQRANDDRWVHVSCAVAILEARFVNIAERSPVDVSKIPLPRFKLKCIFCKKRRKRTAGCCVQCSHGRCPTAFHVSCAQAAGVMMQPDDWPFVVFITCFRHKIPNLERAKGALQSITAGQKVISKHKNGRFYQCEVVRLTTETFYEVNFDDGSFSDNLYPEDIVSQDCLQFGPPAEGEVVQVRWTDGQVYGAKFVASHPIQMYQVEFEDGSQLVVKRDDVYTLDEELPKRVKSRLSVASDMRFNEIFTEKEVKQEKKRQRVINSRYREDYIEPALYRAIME
G9a block – inhibitors of human histone lysine methyltransferase G9a. 350,000 tested, 8.8% active. G9a H3K9 monomethylation, AlphaScreen, 2 h. Potency, µM (titrated, usually from 102 µM), most hits filed as inhibitors. AID 504332. Q96KQ7; note: nearly all actives have a fitted effect of over 75% in size
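Step 1: enzyme (final 20 nM) with compound, 15 min RT. Step 2: substrate peptide 500 nM and SAM 20 uM, 2 h RT. Step 3: anti-H3K9me1 antibody and AlphaScreen beads, 10 min, then plate read.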
VDR inhibitor – inhibitors of human vitamin D receptor | VDR-SRC2-3 peptide fluorescence polarization, 2 h | Potency, µM, actives largely listed as inhibitors | 400,000 tested, 0.93% active | AID 504847
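VDR–SRC2-3 interaction, FP format. Cmpds 23 nl via pintool, brief spin, 2 h ambient incubation.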
HP1b binding inh – HP1-beta chromodomain-methylated histone interaction inhibition; 390,000 tested, 0.56% active; AlphaScreen HP1-beta / biotin-H3K9me3 peptide binding; P83916; Potency, µM (top dose mostly 114 µM), usual class: inhibitors; note: nearly all actives have a fitted effect of over 70% in size
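AlphaScreen: HP1-beta (50 nM) preformed 30 min with biotin-H3(1-18)K9me3 peptide (50 nM) in PBS pH 7.4, 0.01% Tween-20. Compound added for 30 min at RT, then streptavidin donor/nickel chelate acceptor beads (10 ug/mL) for 30 min.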
PLK1 PBD block – inhibitors of human PLK1 polo-box domain binding; Potency, µM, actives largely listed as inhibitors; AID 720504; P53350; 360,000 tested, 2.8% active; Plk1 PBD binding of FITC phosphopeptide, fluorescence polarization; note: series mostly up to about 57 µM; nearly all actives have a fitted effect of over 65% in size
A number is an active result; 0 = inactive; ? = inconclusive; - = no result given; [ ] = another dose, or the depositor's remark. Calls come from the whole dose curve; as a rule, active = well fitted curve in the direction sought with a large enough effect; inconclusive = small, poorly fitted or top-dose-only effect, or another doubt; inactive = no such curve, though single readings can be large; an effect the other way counts as inactive or inconclusive.

SMILES	BAZ2B inh	JMJD2A Tudor	G9a block	VDR inhibitor	HP1b binding inh	PLK1 PBD block
N[C@H](Cc1ccccc1)C(=O)O	-	-	0	0	-	-
NNC(=S)Nc1c(Br)cc(F)cc1Br	0	0	35.5µM	0	0	0
CCOC(=O)N1CCC(Nc2c(NCCCN(CC)c3cccc(C)c3)c(=O)c2=O)CC1	?	?	50µM	0	0	0
CC(C)(C)NC(=O)C(c1cccs1)N(C(=O)c1csnn1)c1ccccc1F (stereo not drawn)	0	0	0	0	0	0
CCN(CCO)Cc1cc(=O)oc2cc3c(cc12)CCC3	0	0	40µM	0	0	0
O=C(NCc1ccccc1)N1CCN(c2ccc(F)cc2)CC1	0	0[11.4 µM]	0	0	?	3µM
CCC(C)NC(=S)N1CCN(Cc2ccccc2)CC1 (stereo not drawn)	0	?	0	0	79µM	0
CC1(C)C(=O)C=C[C@]2(C)C1CC(=O)[C@]1(C)C2CC[C@@]2(C)C(c3ccoc3)OC(=O)C3O[C@@]321 (stereo partly drawn)	-	-	0[2.33 µM]	20µM	-	-
Cc1nn(-c2ccccc2)c(C)c1S(=O)(=O)O	?	0	45µM	0	0	0
COc1cc(NC(=O)Cc2ccccc2)ccc1NC(=O)c1ccccc1	0	0	0	0	0	0
CC(C)c1ccc(OCC(=O)Nc2cc(-c3ccccc3)no2)cc1	0	0	0	0	0	-
COc1ccc(-c2nc(N3CCCCCC3)sc2C(=O)c2ccccc2)cc1	0	0	0	0	0	0
S=c1[nH]nc(COc2ccccc2)n1/N=C/c1cccc(Cl)c1Cl	0	?	?	0	0	?
CCOC(=O)/C(C#N)=C\c1cc(OC)c(OC)cc1[N+](=O)[O-]	0	11.2µM	0[0.501 µM]	20µM	?	7.52µM
O=C(C[n+]1ccc2ccccc2c1)c1ccc(NC(=O)c2ccccc2)cc1	0	0	?	0	0	0
COc1ccc(C(=O)N2CCC(C)(C(=O)O)C2)c(OC)c1 (stereo not drawn)	-	-	-	-	-	0
Cc1ccc(NC(=O)CN2C(=O)CCc3cc(S(=O)(=O)N4CCOCC4)ccc32)c(C)c1	0	0	0[12.7 µM]	0	0	-
CN(C)c1ccc(S(=O)(=O)N2CCCCC2)cc1NC(=O)C1=COCCO1	0	0	0	0	0	0
O=C(/C=C/c1cccc(Cl)c1)N1CCC(Cc2ccccc2)CC1	0	0	0	0	0	0
COc1cccc(/C=N/NC(=O)c2ccc(N3CCCC3=O)cc2)c1	0	0	0	?	0	0
CC(C)(C)c1ccc(C(=O)NC(=S)N2CCCCCC2)cc1	?	0	0	0	0	0
CCOc1ccc(S(=O)(=O)N2CCC(c3ccncc3)CC2)cc1	0	0	?	0	0	-
NC(=O)c1cc(-c2csc(NCCc3ccccc3)n2)ccc1O	56.2µM	?	35.5µM	0	?	29.9µM
S=c1[nH]cc(-c2ccc(Cl)cc2)n1Cc1ccccc1	0	0[11.4 µM]	?	0	0	0
Cc1oc(-c2ccccc2F)nc1CS(=O)CC(=O)NCc1ccccc1 (stereo not drawn)	0	0	0	0	0	?
SMILES	BAZ2B inh	JMJD2A Tudor	G9a block	VDR inhibitor	HP1b binding inh	PLK1 PBD block
O=S(=O)([O-])CCC[n+]1c(/C=C\Nc2ccccc2)oc2ccc(-c3ccccc3)cc21	79.4µM	-	0	-	-	-
COc1cc(OC)c2ccc(=O)oc2c1C(CCN1CCOCC1)c1ccc(N(C)C)cc1 (stereo not drawn)	-	-	28.2µM	0	-	-
O=C(CSc1cccc[n+]1[O-])Nc1cc2c(cc1Cl)C(=O)c1ccccc1C2=O	?	?	7.94µM	0	0	0
Clc1cccc(C2Nc3cccc4cccc(c34)N2)c1Cl	39.8µM	50.1µM	0[0.501 µM]	0	?	0
COc1ccc(Nc2nc(-c3c(C)nc4ncccn34)cs2)cc1	?	?	18µM	0	0	0
CCC(=O)n1nc(-c2ccco2)nc1N	0	0	45µM	0	0	0
Cc1cc(C)n(CCC(=O)Nc2ccc(Cl)cc2)n1	0	?	0	0	0	-
COc1ccc(N2CCC(CNC(=S)Nc3cccc(OC)c3)C2)cc1 (stereo not drawn)	16µM	-	?	-	-	-
COc1cccc(OCCCOc2ccccc2C(C)C)c1	0	0	-	0	0	0
CCN(CC)CCNc1nc(-c2cccs2)c(CC(=O)O)s1	20µM	5.62µM	8.91µM	0	?	0
CCN1CCN(c2c(C=O)c(Cl)nc3ccc(OC)cc23)CC1	0	0	0[0.501 µM]	0	0	0
O=c1cc(CN2CCN(Cc3ccccc3)CC2)c2cc(Cl)ccc2o1	0	0	45µM	0	0	0
Cn1c(=O)n(C)c2cc(N3CCCCC3)c(NC(=O)c3ccccc3)cc21	50µM	0	0	0	0	0
COc1cc([N+](=O)[O-])cc(/C=N\NC(=O)C2COc3ccccc3O2)c1O (stereo not drawn)	39.8µM	56.2µM	?	0	0	0
O=[N+]([O-])c1cccc(S(=O)(=O)NCCNS(=O)(=O)c2cccc([N+](=O)[O-])c2)c1	-	-	0[12.7 µM]	0	-	-
CN(C)CCCN1c2ccc([N+](=O)[O-])cc2CCc2cc([N+](=O)[O-])ccc21	-	18µM	-	?	?	-
Cc1cccc(/C=C2\CCC(=C3SCCCS3)C2=O)c1	10µM	45µM	50µM	0	16µM	0
Cc1c(C#N)c(O)n(C)c(=O)c1N=Nc1ccc(S(N)(=O)=O)cc1	0	0	0	0	0	0
CC(C)C[C@H](NC(=O)[C@H](CCCCN)NC(=O)[C@H](CCC(N)=O)NC(=O)[C@H](Cc1cnc[nH]1)NC(=O)[C@H](Cc1cnc[nH]1)NC(=O)[C@@H](N)C(C)C)C(=O)N[C@H](C(=O)N[C@@H](Cc1ccccc1)C(=O)N[C@@H](Cc1ccccc1)C(=O)N[C@@H](C)C(=O)N[C@@H](CCC(=O)O)C(=O)N[C@@H](CC(=O)O)C(=O)N[C@H](C(=O)NCC(=O)N[C@@H](CO)C(=O)N[C@@H](CC(N)=O)C(=O)N[C@@H](CCCCN)C(=O)O)C(C)C)C(C)C	-	-	-	0	-	-
O=[N+]([O-])c1ccc2[nH]c(=S)[nH]c2c1	-	0	-	0	0	27µM
O=[N+]([O-])c1ccccc1S(=O)(=O)N1CCN(Cc2cc3c(cc2O)OCO3)CC1	-	?	2.5µM	?	0	?
O=C(O)CC/C(=C\c1ccc(Cl)c([N+](=O)[O-])c1)c1nc2ccccc2s1	0	0	0	0	0	0

High-throughput results from PubChem BioAssay.
